Measurements reported in PubChem BioAssay (Tox21).
Results filed as inconclusive are left out. Activity calls are given as the source filed them. Unless noted, calls come from the whole dose curve.

Key:
[1] = Nuclear factor erythroid 2-related factor 2/antioxidant responsive element (Nrf2/ARE) small molecule agonists: qHTS cell viability counter screen in human keratinocytes (AID 1919968; active = well fitted curve in the direction sought with a large enough effect in the repeat runs; an effect the other way counts as inactive or inconclusive; note: nearly all actives have a fitted effect of over 55% in size; note: potency is the fitted concentration of half-maximal effect)
Method in brief: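 Measured as CellTiter-Fluor fluorescence, this readout tracks cytotoxicity in the same wells as the ARE-luciferase screen. HaCaT reporter cells (1,500/well) received compounds after a 5 h pre-incubation and were exposed for 23 h.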

[2] = Nuclear factor erythroid 2-related factor 2/antioxidant responsive element (Nrf2/ARE) small molecule agonists: luciferase reporter gene qHTS assay in human keratinocytes (AID 1919969); note: nearly all actives have a fitted effect of over 35% in size; note: potency is the fitted concentration of half-maximal effect
[3] = biological target: Gonadotropin-releasing hormone receptor (Homo sapiens) (UniProt P30968); assay: Human gonadotropin-releasing hormone receptor (GnRHR) small molecule agonists, calcium flux assay in GnRHR-HEK293 cells (AID 1920063); note: nearly all actives have a fitted effect of over 35% in size
Sequence of Gonadotropin-releasing hormone receptor (Homo sapiens) (P30968 whole entry, looked up): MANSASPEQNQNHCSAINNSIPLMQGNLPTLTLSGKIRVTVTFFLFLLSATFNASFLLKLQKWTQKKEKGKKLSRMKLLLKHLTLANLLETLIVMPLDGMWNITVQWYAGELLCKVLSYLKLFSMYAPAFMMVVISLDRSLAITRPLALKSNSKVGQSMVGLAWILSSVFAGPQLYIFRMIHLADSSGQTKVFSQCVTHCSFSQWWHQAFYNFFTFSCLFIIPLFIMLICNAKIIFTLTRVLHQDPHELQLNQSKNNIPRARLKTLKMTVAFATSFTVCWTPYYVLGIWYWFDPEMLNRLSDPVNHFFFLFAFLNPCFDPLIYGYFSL
Method in brief: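 Fluorescence kinetics (480 nm excitation, 540 nm emission; 3 min, 1 s steps) report calcium mobilisation in human GnRHR-HEK293 cells in agonist mode. Dye incubation: 1 h, 37 C.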

[4] = biological target: KiSS-1 receptor (Homo sapiens) (UniProt Q969F8); assay: Human kisspeptin (KISS1R) small molecule agonists, calcium flux assay in KISS1R-HEK293 cells (AID 1920064; active = well fitted curve in the direction sought with a large enough effect in the repeat runs; an effect the other way counts as inactive or inconclusive)
Sequence of KiSS-1 receptor (Homo sapiens) (Q969F8 whole entry, looked up): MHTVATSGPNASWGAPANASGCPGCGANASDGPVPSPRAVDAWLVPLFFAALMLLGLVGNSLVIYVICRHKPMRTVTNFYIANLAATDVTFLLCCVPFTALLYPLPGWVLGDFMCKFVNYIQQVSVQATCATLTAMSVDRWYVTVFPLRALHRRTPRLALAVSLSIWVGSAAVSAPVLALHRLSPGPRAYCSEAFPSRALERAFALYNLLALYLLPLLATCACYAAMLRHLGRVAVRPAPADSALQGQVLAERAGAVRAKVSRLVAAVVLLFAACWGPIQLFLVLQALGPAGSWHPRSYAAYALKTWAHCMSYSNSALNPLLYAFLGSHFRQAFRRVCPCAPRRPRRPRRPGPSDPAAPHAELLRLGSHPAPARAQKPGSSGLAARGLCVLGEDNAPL
Method in brief: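 Measures KISS1R agonism through calcium-sensitive dye fluorescence in stably transfected HEK293 cells, read for 3 min after pin-tool compound delivery; 15-point titrations in triplicate.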

[5] = p53 small molecule agonists, cell-based qHTS assay with human liver microsomes (AID 1963577)
Method in brief: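 Compounds act here after metabolic activation: human liver microsomes and NADPH, both at 0.5 mg/mL final, were co-added to p53RE-bla cells. Incubation ran 16 h at 37 C, followed by LiveBLAzer detection.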

[6] = p53 small molecule agonists, cell-based qHTS assay with rat liver microsomes (AID 1963578)
Method in brief: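 Read-out is beta-lactamase reporter fluorescence (LiveBLAzer, 2 h, room temperature, dark) in p53RE-bla cells treated 16 h at 37 C with compound, rat liver microsomes and NADPH, both 0.5 mg/mL final.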

[7] = p53 small molecule agonists, cell-based qHTS assay with human liver microsomes: qHTS cell viability counter screen (AID 1963579); note: nearly all actives have a fitted effect of over 45% in size
Method in brief: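 Cells carrying the p53 response-element beta-lactamase reporter are treated for 16 h at 37 C with test compounds in the presence of human liver microsomes and NADPH (both 0.5 mg/mL final); ATP-based CellTiter-Glo luminescence then reports viability.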

[8] = p53 small molecule agonists, cell-based qHTS assay with rat liver microsomes: qHTS cell viability counter screen (AID 1963580); note: nearly all actives have a fitted effect of over 45% in size
Method in brief: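 p53RE-bla HCT-116 cells were exposed 16 h at 37 C to compounds with rat liver microsomes (0.5 mg/mL) and NADPH (0.5 mg/mL). Viability was measured in the same wells as ATP content by CellTiter-Glo luminescence.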

[9] = p53 small molecule agonists, cell-based qHTS assay (AID 1963582; active = well fitted activation curve with a large enough effect in the signal ratio in the repeat runs, not every such curve was filed as active; the % refers to the signal ratio)
Method in brief: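 Compounds are pin-transferred in DMSO onto p53RE-bla cells and incubated 16 h at 37 C. The B/G FRET beta-lactamase substrate is then applied for 2 h at RT and fluorescence recorded.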

[10] = biological target: 5-hydroxytryptamine receptor 2A (Homo sapiens) (UniProt P28223); assay: 5-hydroxytryptamine receptor 2A (HTR2A) small molecule antagonists, cell-based qHTS assay (AID 1963586); note: nearly all actives have a fitted effect of over 45% in size; note: potency is the fitted concentration of half-maximal effect
Sequence of 5-hydroxytryptamine receptor 2A (Homo sapiens) (P28223 whole entry, looked up): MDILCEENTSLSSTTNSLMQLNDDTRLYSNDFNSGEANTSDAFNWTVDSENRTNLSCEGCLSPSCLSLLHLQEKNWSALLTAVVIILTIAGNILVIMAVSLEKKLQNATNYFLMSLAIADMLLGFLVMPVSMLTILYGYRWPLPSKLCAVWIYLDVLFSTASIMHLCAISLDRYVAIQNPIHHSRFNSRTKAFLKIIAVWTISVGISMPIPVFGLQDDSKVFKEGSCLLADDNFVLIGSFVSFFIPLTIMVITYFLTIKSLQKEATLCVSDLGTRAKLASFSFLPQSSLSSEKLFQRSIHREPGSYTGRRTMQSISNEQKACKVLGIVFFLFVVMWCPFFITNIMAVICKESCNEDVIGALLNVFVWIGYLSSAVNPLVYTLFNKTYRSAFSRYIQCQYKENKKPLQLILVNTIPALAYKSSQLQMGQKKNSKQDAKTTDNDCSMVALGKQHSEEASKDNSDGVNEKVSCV
Method in brief: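 Antagonist-mode intracellular calcium assay: DOI (4 nM) added after 5 min compound pre-incubation at room temperature to dye-loaded HTR2A-CHO cells. Fluorescence followed for 3 min, sampled every second.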

[11] = biological target: 5-hydroxytryptamine receptor 2A (Homo sapiens) (UniProt P28223); assay: 5-hydroxytryptamine receptor 2A (HTR2A) small molecule agonists, cell-based qHTS assay (AID 1963587); note: nearly all actives have a fitted effect of over 30% in size; note: potency is the fitted concentration of half-maximal effect
Method in brief: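 CHO cells stably expressing human HTR2A, plated 18 h, loaded with calcium dye 1 h at 37 C. Agonist mode: compounds added and intracellular calcium fluorescence recorded kinetically for 2 min at 1 sec intervals.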

[12] = biological target: Muscarinic acetylcholine receptor M1 (Homo sapiens) (UniProt P11229); assay: Cholinergic receptor muscarinic 1 (CHRM1) small molecule agonists, cell-based qHTS assay (AID 1963589); note: nearly all actives have a fitted effect of over 35% in size
Sequence of Muscarinic acetylcholine receptor M1 (Homo sapiens) (P11229 whole entry, looked up): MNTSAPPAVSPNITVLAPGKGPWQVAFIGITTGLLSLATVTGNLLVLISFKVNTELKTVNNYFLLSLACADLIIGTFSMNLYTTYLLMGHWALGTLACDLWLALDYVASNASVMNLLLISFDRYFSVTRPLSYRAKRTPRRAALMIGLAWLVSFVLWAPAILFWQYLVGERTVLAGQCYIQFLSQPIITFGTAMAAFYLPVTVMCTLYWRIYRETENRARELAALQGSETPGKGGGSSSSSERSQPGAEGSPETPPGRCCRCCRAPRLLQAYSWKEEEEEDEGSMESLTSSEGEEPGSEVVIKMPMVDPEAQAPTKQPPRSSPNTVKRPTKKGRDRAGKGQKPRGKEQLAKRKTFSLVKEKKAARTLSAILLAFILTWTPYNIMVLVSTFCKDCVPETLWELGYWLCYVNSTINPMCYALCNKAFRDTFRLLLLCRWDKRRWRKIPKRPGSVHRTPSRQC
Method in brief: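 Each compound was tested at 15 concentrations across three independent runs on dye-loaded CHO cells stably expressing human CHRM1, reading intracellular calcium fluorescence kinetically at 1 sec intervals.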

[13] = cAMP Responsive Elements (CRE) small molecule antagonists, cell-based qHTS assay (AID 1963591; active = well fitted inhibition curve with a large enough effect in the signal ratio in the repeat runs, not every such curve was filed as active; the % refers to the signal ratio)
Method in brief: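 Inhibition of NKH477-driven (0.25 uM final) CRE-beta-lactamase signal in HEK293T cells, 3 h compound exposure at 37 °C, detected by FRET substrate fluorescence.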

[14] = biological target: Beta-2 adrenergic receptor (Homo sapiens) (UniProt P07550); assay: Adrenergic beta2 receptor (ADRB2) small molecule antagonists, cell-based qHTS assay (AID 1963592); note: series mostly up to about 92 µM; nearly all actives have a fitted effect of over 50% in size
Sequence of Beta-2 adrenergic receptor (Homo sapiens) (P07550 whole entry, looked up): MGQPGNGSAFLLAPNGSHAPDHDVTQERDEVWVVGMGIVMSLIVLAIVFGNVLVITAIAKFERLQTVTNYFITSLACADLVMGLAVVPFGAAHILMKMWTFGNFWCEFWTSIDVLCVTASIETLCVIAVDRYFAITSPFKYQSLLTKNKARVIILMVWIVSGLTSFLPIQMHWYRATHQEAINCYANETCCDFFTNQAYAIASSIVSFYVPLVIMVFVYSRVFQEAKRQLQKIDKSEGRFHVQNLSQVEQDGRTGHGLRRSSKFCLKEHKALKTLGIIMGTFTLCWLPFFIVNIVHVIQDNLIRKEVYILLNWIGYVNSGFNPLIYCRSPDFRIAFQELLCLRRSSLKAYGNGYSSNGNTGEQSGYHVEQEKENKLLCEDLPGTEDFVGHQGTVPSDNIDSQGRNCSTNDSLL
Method in brief: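 Cells (CHO, stable ADRB2 overexpression) incubated 18-20hr at 37C; compounds added from DMSO; agonist mix (1nM isoproterenol, 100uM IBMX, 25uM Ro-20-1724) added; 0.5hr RT; d2-cAMP and anti-cAMP-cryptate added; 1hr RT; 665/615 nm read.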

[15] = biological target: D(2) dopamine receptor (Homo sapiens) (UniProt P14416); assay: Dopamine D2 receptor (DRD2) small molecule antagonists, cell-based qHTS assay (AID 1963595; active = well fitted inhibition curve with a large enough effect in the signal ratio in the repeat runs, with a control signal flat; the % refers to the signal ratio)
Sequence of D(2) dopamine receptor (Homo sapiens) (P14416 whole entry, looked up): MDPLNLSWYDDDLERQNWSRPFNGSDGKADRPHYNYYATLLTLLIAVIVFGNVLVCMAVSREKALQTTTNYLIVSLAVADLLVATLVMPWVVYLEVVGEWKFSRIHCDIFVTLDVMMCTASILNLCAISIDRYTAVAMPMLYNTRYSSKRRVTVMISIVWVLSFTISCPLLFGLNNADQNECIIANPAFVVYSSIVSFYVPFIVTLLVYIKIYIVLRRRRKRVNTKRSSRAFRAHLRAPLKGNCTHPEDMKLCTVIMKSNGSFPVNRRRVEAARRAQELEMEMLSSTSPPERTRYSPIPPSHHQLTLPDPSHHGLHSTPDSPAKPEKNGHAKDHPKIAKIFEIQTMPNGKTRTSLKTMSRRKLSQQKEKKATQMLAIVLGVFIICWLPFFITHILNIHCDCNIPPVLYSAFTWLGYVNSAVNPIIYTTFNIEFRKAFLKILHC
Method in brief: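 Antagonism was scored as restored cAMP in HEK293-DRD2 cells. These cells were stimulated with 200 nM NKH477 and 12 nM quinpirole for 30 min at room temperature, in the presence of 0.1 mM Ro20-1724.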

[16] = p53 small molecule agonists, cell-based qHTS assay: qHTS cell viability counter screen (AID 1963581); note: nearly all actives have a fitted effect of over 45% in size
Method in brief: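 In the same plates used for the p53 bla reporter, HCT-116 cells given compounds for 16 h at 37 C received CellTiter-Glo; luminescence was recorded 30 min later at room temperature.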

[17] = cAMP Responsive Elements (CRE) small molecule agonists, cell-based qHTS assay (AID 1963590)
Method in brief: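 Cell line: CRE-bla HEK 293T; medium DMEM/10% dialyzed FBS/0.1 mM NEAA/1 mM pyruvate/25 mM HEPES; 3 h compound exposure; beta-lactamase FRET readout after 2 h substrate loading at RT.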

[18] = biological target: D(2) dopamine receptor (Homo sapiens) (UniProt P14416); assay: Dopamine D2 receptor (DRD2) small molecule agonists, cell-based qHTS assay (AID 1963594); note: nearly all actives have a fitted effect of over 35% in size
Method in brief: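 HEK293 cells stably expressing human DRD2, pre-treated with PDE inhibitor Ro20-1724 (0.1 mM final) and compound 10 min at room temperature, then stimulated with NKH477 (200nM […]) for 30 min. cAMP read by HTRF (665/620 nm).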

[19] = biological target: Muscarinic acetylcholine receptor M1 (Homo sapiens) (UniProt P11229); assay: Cholinergic receptor muscarinic 1 (CHRM1) small molecule antagonists, cell-based qHTS assay (AID 1963588); note: nearly all actives have a fitted effect of over 40% in size
Method in brief: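 CHRM1-CHO calcium-flux assay, antagonist mode. Cells were seeded 18 h, dye-loaded 1 h at 37 C and given compound for 5 min at RT, then acetylcholine was added at 50nM. FDSS fluorescence was read 3 min; 15 concentrations, three runs.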

[20] = G protein-coupled receptor (GPCR) small molecule agonists, calcium flux assay: HEK293 wild type cell line counter screen (AID 1920065)
Method in brief: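 Readout: fluorescence at 480 nm excitation/540 nm emission, sampled at 1 s intervals for 3 min. Cells had been cultured 18 h, then dye-loaded 1 h at 37 C before compound or ATP addition.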

Measured: Potency

CCCCOC(=O)C(C)Oc1ccc(Oc2ccc(C(F)(F)F)cn2)cc1 (stereo not drawn)
not listed: [16] | [17] | [18] | [19] | [20]
inactive: all other assays above

COC(=O)c1ccc(I)cc1S(=O)(=O)NC(=O)Nc1nc(C)nc(OC)n1
not listed: [13] | [19] | [20]
inactive: all other assays above

CN1CCN(N)CC1
not listed: [13] | [16] | [20]
inactive: all other assays above

CCCC(=O)O[C@]1(C(=O)CC)CC[C@H]2[C@@H]3CCC4=CC(=O)CC[C@]4(C)[C@H]3[C@@H](O)C[C@@]21C
not listed: [13] | [17] | [20]
inactive: all other assays above

CC(C)(O)c1coc(S(=O)(=O)NC(=O)Nc2c3c(cc4c2CCC4)CCC3)c1
active: [2] 61.1 µM
not listed: [10] | [15] | [16] | [17] | [20]
inactive: all other assays above

O=C1CCCN1CCO
not listed: [9] | [13] | [17] | [20]
inactive: all other assays above

CCOC(=O)C1=C(C)NC(C)=C(C(=O)OC)C1c1cccc(Cl)c1Cl (stereo not drawn)
not listed: [10] | [11] | [12] | [19] | [20]
inactive: all other assays above

Cc1cc(N)c2cc(NC(=O)Nc3ccc4nc(C)cc(N)c4c3)ccc2n1
not listed: [14] | [15] | [19] | [20]
inactive: all other assays above

CCNC(=O)N1CCN(CCCC(c2ccc(F)cc2)c2ccc(F)cc2)CC1
active: [10] 0.23 µM
not listed: [9] | [13] | [15] | [19] | [20]
inactive: all other assays above

CCCCCCCCCCOC(C)=O
not listed: [10] | [19] | [20]
inactive: all other assays above

CCN(CC)CCOC(=O)C(Cc1cccc2ccccc12)CC1CCCO1 (stereo not drawn)
not listed: [9] | [10] | [13] | [19] | [20]
inactive: all other assays above

CCN1CN(CC)CN(CC)C1
not listed: [9] | [13] | [18] | [19] | [20]
inactive: all other assays above

COc1cc(C)ccc1O
not listed: [9] | [13] | [20]
inactive: all other assays above

[Cl][Pt-2]([Cl])([Cl])[Cl]
not listed: [9] | [15] | [17] | [18] | [20]
inactive: all other assays above

COCCOC(=O)C1=C(C)NC(C)=C(C(=O)OC(C)C)C1c1cccc([N+](=O)[O-])c1 (stereo not drawn)
inactive: [1] | [2] | [3] | [4] | [5] | [6] | [7] | [8] | [9] | [14] | [18]

CN1CC(=O)NC1=N
not listed: [12] | [13] | [15] | [16] | [20]
inactive: all other assays above

CN1CN(C)CN(C)C1
not listed: [9] | [16] | [20]
inactive: all other assays above

O=C(O)Cc1ccc2c(c1)C(=O)c1ccccc1CO2
not listed: [9] | [13] | [17] | [20]
inactive: all other assays above

CN(C)CCN1CCOCC1
not listed: [10] | [12] | [20]
inactive: all other assays above

Cc1ccc2c(c1[N+](=O)[O-])C(=O)c1ccccc1C2=O
active: [2] 16.9 µM
not listed: [9] | [14] | [16] | [17] | [18] | [20]
inactive: all other assays above

CC(=O)N(CC(=O)N(C)C)c1ccccc1
not listed: [10] | [20]
inactive: all other assays above

CC(C)C(=O)OC/C=C/c1ccccc1
not listed: [16] | [17] | [18] | [20]
inactive: all other assays above

O=C(NCCc1c[nH]c2ccccc12)c1cccnc1
active: [11] 3.01 µM
not listed: [10] | [14] | [18] | [20]
inactive: all other assays above

Nc1nc(N)nc(-c2cc(Cl)ccc2Cl)n1
not listed: [10] | [11] | [12] | [14] | [18] | [19] | [20]
inactive: all other assays above

C=CC(=O)OCC(Br)CBr (stereo not drawn)
active: [2] 68.6 µM
not listed: [8] | [11] | [20]
inactive: all other assays above

CCN(CC)C(C)=O
not listed: [4]
inactive: all other assays above

NC(=O)CC[C@@H](N)C(=O)O
not listed: [7] | [20]
inactive: all other assays above

O=C(OCc1ccccc1)C(=O)OCc1ccccc1
not listed: [7] | [10] | [14] | [20]
inactive: all other assays above

Cc1nc2n(c(=O)c1CCN1CCC(c3noc4cc(F)ccc34)CC1)CCCC2
not listed: [8] | [10] | [11] | [12] | [14] | [15] | [19] | [20]
inactive: all other assays above

CCOC(=O)CC(=O)c1cc(F)c(Cl)nc1Cl
not listed: [7] | [10] | [13] | [19] | [20]
inactive: all other assays above

Cc1c(C2(c3cc(Br)c(O)c(Br)c3C)OS(=O)(=O)c3ccccc32)cc(Br)c(O)c1Br
active: [1] 21 µM
not listed: [9] | [12] | [14] | [15] | [16] | [18] | [20]
inactive: all other assays above

NCCS
not listed: [5] | [13] | [18] | [20]
inactive: all other assays above

CC(C)(C)NC[C@H](O)COc1cccc2c1CCCC2=O
not listed: [5] | [10] | [11] | [12] | [13] | [14] | [19] | [20]
inactive: all other assays above
